Structures are written as SMILES. Results filed as inconclusive are left out. Entries that show only a call come without a potency. Calls of active or inactive are those of the source. The call rests on the fitted dose curve; in most records, active means well fitted inhibition curve with a large enough effect; inconclusive means small, poorly fitted or top-dose-only effect; inactive means no such curve, though single readings can be large or run the other way.
Potency means the concentration at half of the fitted maximal effect.

Tumor susceptibility gene 101 protein (Homo sapiens), sequence (Q99816 whole entry, looked up, the tested form may be a part): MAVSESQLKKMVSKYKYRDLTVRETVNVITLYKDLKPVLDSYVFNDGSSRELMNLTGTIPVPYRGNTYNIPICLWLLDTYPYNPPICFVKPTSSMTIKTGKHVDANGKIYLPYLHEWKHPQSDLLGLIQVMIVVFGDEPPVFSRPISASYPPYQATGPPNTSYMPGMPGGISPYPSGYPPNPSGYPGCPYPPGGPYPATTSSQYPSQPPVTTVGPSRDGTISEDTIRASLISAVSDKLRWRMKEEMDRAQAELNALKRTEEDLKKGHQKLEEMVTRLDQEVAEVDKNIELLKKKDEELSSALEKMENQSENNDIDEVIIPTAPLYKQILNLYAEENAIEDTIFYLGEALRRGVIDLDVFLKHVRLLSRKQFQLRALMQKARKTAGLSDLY

This test addresses Tumor susceptibility gene 101 protein (Homo sapiens) (UniProt Q99816). The experiment in a line: qHTS Assay for Iinhibitors of HIV-1 Budding by Blocking the Interaction of PTAP/TSG101: Hit Validation in TR assay. The following applies: Tsg101 binding domain + Texas Red-labeled PTAP peptide, fluorescence polarization, 20 min; series mostly up to 57.5 µM. The procedure, abridged:
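Fluorescence polarization: Tsg101 binding domain (10 uM final) with Texas Red-labelled PTAP peptide (50 nM final) in HEPES pH 7.5, 0.15 M NaCl, Tween 20, EDTA, TCEP; 20 min binding at room temperature after compound addition.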
For `COc1cccc2c1C(=O)c1c(O)c3c(c(O)c1C2=O)CC(O)(C(C)=O)CC3OC1CC(O)C(O)C(C)O1` (stereo not drawn), the Potency entry was “inactive”. With `Cn1c2ccc(F)cc2c2nc3ccccc3nc21` the entry was “inactive”; with `COc1cc(OC)c(-c2cc(C(=O)O)ccc2OC)c(OC)c1`, “inactive”; with `O=C1CCN2C=Nc3cccc4ccc1c2c34`, “inactive”. Next, `CC1CCCN(Cc2c(O)ccc3c2O/C(=C\c2ccco2)C3=O)C1` (stereo not drawn): “inactive”. With `CCCCCCCCOc1ccc(C2OC34CCCCC3C(C#N)(C#N)C2(C#N)C(=N)O4)cc1` (stereo not drawn) the entry was “inactive”.

Regarding `Cc1ccc(/C=C/C(=O)Nc2ccc(S(=O)(=O)Nc3onc(C)c3C)cc2)cc1`, the Potency result was “inactive”.

As for `COc1ccc(CCn2c(=N)c(S(=O)(=O)c3ccc(Cl)cc3)cc3c(=O)n4ccccc4nc32)cc1`, the Potency result is “inactive”. With `COc1ccc(C(=O)c2sc3nc(C)cc(-c4cccs4)c3c2N)cc1` the entry was “inactive”.

As for `COc1ccc(OC)c(/C=C2\N=C(c3ccccc3)OC2=O)c1`, the Potency entry was “inactive”.

Consider `c1ccc(-c2cn3nc(-c4ccccc4)c(-c4ccccc4)nc3n2)cc1`, for which the Potency result is “inactive”. As for `Oc1ccc2ccc3cccc[n+]3c2c1`, the Potency entry is “inactive”. Next, `COc1cccc2c1C(=O)c1c(O)c3c(c(O)c1C2=O)C[C@@](O)(C(C)=O)C[C@@H]3O[C@H]1C[C@H](N)[C@H](O)[C@H](C)O1`: 20.6 µM (active); `CCN1CCN(Cc2ccc(NC(=O)Nc3ccccc3OC)cc2)CC1`: “inactive”; `CCOC(=O)c1cnc2ccc(OC)cc2c1Nc1ccc(N2CCN(C)CC2)cc1`: “inactive”. With `O=C(CCl)N1c2ccccc2Oc2ccc3ccccc3c21` the entry was “inactive”. As for `CCOc1cc(/C=C(\C#N)c2nc(-c3cccs3)c(NC(C)=O)s2)ccc1O`, the Potency result is “inactive”. `O=c1oc2c3c4c(cc2c2c1CCC2)OCCN4CCC3`: the Potency result is “inactive”. Next, `Nc1nnnn1/N=C/c1cc(Cl)cc(Cl)c1O`: “inactive”. Take `COc1ccc(C(=O)c2sc3nc(C)cc(-c4cccs4)c3c2N)cc1OC`: the Potency entry is “inactive”.

Regarding `O=C(Cc1nc2ccccc2[nH]c1=O)c1ccccc1`, the Potency entry is “inactive”. Next, `CCCCn1c(SCC(=O)c2cc(OC)ccc2OC)nc2cc(S(N)(=O)=O)ccc21`: “inactive”.

Regarding `CN1CC=C2C(C#N)=C(N)C(C#N)(C#N)[C@H](c3ccoc3)[C@H]2C1`, the Potency entry was “inactive”. Next, `CCOc1ccc(-c2nn(-c3ccccc3)cc2/C=C2\SC(=S)N(C3CCS(=O)(=O)C3)C2=O)cc1` (stereo not drawn): “inactive”; `C/C(=N/NC(=O)c1ccncc1)c1cc2ccc(O)cc2oc1=O`: “inactive”.

For `C=CCOc1ccc(C2C(C(=O)c3cccs3)=C(O)C(=O)N2c2nnc(C)s2)cc1` (stereo not drawn), the Potency entry is “inactive”. As for `Cc1cc2nc3c(=O)n(CCc4ccccc4)c(=O)[nH]c3nc2cc1N`, the Potency result was “inactive”.

With `COc1ccc(OC)c2c1C(=O)c1ccccc1C2=O`, the Potency entry was “inactive”.

Turning to `CC(C)(C)c1ccc(C2C3=C(CCCC3=O)NC3=C2C(=O)c2ccccc23)cc1` (stereo not drawn), the Potency result is “inactive”. In the case of `C=CCOn1c(=O)c(-c2cc3ccccc3o2)[n+]([O-])c2ccccc21`, the Potency result was “inactive”. Next, `Oc1c(C=Nc2ccccc2)sc2ccccc12`: 36.6 µM (active); `Cc1ccc(C(=O)Nc2ccc(C(=O)O)cc2)cc1S(=O)(=O)NCc1ccccc1`: “inactive”. Next, `COC(=O)CN1C(=S)N(c2ccc(OC)cc2)C(=O)/C1=C/c1ccc(N2CCOCC2)cc1`: “inactive”.

Consider `CCOC(=O)c1c(C)oc2c1c(CN1CCN(C(=O)OCC)CC1)c(O)c1ccccc12`, for which the Potency entry is “inactive”. As for `Clc1ccc(-c2nnc3sc(-c4ccc(Br)o4)nn23)cc1`, the Potency result is “inactive”. Next, `Cn1nc([N+](=O)[O-])c(C(C#N)c2nc3ccccc3n2C)c(Cl)c1=O` (stereo not drawn): “inactive”; `O=C(O)c1ccccc1-c1ccc(/C=C/c2cc(C(F)(F)F)[nH]c(=O)n2)o1`: “inactive”. With `CCn1c(/C=C/c2cc[n+](C)cc2)nc2ccccc21`, the Potency result was “inactive”.

Values taken from PubChem BioAssay AID651599 (National Center for Advancing Translational Sciences (NCATS), 2012).
